Laboratory results from the supplement of paper PMC10849652.
The full data set covers some 7,900 targets. This sample favours those with a hit. About 0.6% of all pairs of compound and target were hits.

Compound: c1cn2cc(-c3ccc4cn[nH]c4c3)nc(Nc3ccc(N4CCOCC4)cc3)c2n1 [entospletinib]
Assay: log2 fold change, soluble protein after heating vs DMSO (PISA); higher = thermal stabilisation; K562 cells, 10 uM, 30 min; active = over 0.2 and 3.5 SD of the protein, either way, in both replicates (recomputed)
Outline: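 Quantification of soluble protein used TMTpro 16plex LC-MS/MS, with channel sums equalised. Samples were the supernatant after 21,000xg for 90 min of pooled aliquots from K562 cells (2×10^6 cells/mL) treated with 10 μM compound for 30 min, heated for 3 min over 48°C-58°C, and extracted in PBS with 0.5% NP-40 at 4°C. Values, from duplicates, describe thermal stability against control samples on a log2 fold-change scale.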

UniProt Q96DI7, sequence (Q96DI7 whole entry, looked up): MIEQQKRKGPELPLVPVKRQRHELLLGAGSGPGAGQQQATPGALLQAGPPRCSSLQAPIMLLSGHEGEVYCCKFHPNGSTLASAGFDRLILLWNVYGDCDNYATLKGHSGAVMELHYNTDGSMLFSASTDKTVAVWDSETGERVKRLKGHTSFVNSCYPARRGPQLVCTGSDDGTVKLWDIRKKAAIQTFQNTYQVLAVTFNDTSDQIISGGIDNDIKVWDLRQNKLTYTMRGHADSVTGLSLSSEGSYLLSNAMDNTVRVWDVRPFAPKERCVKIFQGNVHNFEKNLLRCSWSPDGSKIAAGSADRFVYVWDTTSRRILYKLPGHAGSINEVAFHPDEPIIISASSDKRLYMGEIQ
UniProt Q9NYB0, sequence (Q9NYB0 whole entry, looked up): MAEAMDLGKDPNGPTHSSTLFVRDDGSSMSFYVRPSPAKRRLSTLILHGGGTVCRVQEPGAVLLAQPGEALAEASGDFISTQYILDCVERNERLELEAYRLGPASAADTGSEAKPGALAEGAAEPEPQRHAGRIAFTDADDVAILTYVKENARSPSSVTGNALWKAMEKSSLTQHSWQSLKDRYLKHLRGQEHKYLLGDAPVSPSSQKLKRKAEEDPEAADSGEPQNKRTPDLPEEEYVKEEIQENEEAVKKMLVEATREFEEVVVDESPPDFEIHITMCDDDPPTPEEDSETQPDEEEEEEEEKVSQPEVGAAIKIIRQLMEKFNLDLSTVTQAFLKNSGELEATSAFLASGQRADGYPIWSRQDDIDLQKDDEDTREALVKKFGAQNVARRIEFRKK
UniProt Q8N5G0, sequence (Q8N5G0 whole entry, looked up): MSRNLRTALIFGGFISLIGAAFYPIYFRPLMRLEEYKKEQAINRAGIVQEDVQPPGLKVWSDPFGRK
UniProt P08047, sequence (P08047 whole entry, looked up): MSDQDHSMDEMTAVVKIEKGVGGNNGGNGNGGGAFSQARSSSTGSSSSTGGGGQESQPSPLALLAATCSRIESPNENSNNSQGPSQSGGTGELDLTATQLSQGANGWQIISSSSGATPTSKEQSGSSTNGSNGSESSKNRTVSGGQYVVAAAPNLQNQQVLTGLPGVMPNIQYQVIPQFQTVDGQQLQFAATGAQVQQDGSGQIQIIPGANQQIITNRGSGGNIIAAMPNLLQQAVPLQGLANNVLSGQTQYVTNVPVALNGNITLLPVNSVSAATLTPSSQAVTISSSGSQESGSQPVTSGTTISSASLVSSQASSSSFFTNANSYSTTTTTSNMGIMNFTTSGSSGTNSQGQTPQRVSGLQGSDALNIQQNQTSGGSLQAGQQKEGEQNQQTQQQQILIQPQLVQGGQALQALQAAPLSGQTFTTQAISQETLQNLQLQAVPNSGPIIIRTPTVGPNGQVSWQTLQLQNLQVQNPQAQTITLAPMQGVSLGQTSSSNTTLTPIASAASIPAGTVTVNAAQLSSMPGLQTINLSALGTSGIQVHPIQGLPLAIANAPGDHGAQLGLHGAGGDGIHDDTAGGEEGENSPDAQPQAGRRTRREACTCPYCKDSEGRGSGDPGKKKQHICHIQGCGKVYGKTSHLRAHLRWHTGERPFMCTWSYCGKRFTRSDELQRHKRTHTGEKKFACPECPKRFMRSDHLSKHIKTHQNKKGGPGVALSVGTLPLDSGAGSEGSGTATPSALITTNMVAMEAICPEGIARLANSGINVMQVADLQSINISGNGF
UniProt Q96BW9, sequence (Q96BW9 whole entry, looked up): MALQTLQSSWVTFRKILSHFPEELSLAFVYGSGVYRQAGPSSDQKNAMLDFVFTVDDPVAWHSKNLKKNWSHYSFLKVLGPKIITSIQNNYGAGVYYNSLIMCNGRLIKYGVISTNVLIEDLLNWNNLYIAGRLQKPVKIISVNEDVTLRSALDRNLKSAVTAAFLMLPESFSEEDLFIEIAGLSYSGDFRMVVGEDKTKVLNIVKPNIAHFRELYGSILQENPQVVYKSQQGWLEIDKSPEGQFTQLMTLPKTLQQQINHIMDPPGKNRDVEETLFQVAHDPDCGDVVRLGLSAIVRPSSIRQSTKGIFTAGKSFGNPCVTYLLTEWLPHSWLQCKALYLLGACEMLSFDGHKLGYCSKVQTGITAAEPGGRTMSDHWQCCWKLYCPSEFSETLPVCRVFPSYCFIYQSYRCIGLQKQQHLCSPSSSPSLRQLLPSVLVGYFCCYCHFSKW
UniProt Q8NEW0, sequence (Q8NEW0 whole entry, looked up): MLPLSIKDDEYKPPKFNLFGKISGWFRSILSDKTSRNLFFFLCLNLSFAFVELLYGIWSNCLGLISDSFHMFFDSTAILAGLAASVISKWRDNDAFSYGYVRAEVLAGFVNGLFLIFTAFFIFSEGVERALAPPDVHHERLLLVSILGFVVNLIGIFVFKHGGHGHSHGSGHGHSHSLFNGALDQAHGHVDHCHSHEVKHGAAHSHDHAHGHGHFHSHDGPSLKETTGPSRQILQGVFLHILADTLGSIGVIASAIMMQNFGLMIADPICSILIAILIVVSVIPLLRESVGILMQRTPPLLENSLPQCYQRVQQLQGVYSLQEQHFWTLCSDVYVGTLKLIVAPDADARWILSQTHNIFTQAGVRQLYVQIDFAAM
UniProt Q5T5C0, sequence (Q5T5C0 whole entry, looked up): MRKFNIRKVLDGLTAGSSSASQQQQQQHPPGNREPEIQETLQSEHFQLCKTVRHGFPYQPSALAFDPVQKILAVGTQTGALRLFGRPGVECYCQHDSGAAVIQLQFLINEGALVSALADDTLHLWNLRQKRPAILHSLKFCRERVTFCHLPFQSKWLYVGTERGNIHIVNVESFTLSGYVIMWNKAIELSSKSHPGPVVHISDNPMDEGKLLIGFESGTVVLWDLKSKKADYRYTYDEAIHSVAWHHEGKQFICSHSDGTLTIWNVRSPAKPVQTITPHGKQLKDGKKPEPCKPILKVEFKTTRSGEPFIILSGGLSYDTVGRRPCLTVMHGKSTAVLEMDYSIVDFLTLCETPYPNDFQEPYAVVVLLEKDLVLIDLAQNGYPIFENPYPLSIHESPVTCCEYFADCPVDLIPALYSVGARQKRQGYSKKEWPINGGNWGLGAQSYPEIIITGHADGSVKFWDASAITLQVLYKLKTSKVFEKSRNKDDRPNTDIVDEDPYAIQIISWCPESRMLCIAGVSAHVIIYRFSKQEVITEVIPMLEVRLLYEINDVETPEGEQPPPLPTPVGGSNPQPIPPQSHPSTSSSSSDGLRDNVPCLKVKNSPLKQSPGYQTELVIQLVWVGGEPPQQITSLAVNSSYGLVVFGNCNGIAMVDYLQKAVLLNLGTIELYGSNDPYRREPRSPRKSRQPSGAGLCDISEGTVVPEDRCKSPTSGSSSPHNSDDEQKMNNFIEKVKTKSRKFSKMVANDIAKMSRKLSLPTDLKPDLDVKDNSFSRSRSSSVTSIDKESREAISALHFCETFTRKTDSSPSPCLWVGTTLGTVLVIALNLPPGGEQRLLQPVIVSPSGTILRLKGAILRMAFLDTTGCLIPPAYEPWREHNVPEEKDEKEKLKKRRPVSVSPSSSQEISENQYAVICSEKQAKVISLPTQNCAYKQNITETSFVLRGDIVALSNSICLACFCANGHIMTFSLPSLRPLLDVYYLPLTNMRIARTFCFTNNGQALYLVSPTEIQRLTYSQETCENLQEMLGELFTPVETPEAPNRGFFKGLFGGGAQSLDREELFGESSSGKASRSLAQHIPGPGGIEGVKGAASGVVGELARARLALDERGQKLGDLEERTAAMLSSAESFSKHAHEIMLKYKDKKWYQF
UniProt Q66K14, sequence (Q66K14 whole entry, looked up): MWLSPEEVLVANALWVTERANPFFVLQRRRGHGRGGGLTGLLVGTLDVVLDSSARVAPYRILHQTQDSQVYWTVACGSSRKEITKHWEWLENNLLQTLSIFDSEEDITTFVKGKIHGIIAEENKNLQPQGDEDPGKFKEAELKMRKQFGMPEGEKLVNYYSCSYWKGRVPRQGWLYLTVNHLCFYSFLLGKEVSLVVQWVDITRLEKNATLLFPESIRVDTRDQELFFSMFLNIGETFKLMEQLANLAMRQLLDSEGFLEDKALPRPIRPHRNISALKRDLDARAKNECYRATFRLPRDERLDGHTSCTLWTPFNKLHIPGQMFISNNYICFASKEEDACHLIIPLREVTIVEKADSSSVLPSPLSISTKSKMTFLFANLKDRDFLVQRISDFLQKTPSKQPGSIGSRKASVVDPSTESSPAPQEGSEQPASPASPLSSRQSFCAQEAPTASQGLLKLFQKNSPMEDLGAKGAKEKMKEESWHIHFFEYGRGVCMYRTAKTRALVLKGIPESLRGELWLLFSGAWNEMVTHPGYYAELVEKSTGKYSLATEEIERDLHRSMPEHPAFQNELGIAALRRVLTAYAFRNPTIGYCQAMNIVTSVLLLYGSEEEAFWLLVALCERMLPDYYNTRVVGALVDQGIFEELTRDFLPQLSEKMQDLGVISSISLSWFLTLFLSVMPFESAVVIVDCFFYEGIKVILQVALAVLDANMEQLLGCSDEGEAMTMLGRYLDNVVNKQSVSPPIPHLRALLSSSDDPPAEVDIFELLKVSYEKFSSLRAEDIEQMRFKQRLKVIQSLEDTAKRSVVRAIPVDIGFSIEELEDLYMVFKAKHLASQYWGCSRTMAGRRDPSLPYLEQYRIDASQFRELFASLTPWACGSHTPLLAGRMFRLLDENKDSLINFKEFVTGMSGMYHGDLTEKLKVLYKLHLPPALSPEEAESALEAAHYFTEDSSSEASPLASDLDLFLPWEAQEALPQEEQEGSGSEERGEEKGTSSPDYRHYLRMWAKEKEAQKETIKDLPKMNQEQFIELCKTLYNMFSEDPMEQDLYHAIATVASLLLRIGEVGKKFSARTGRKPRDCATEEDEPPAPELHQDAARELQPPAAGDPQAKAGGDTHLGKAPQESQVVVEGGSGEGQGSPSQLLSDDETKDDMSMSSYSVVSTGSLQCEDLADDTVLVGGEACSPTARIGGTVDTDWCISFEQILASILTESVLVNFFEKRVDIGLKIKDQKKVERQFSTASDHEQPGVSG
UniProt Q9Y5L4, sequence (Q9Y5L4 whole entry, looked up): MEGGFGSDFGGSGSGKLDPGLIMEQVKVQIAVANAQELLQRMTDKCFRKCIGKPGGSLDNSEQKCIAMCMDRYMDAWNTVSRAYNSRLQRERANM

log2 fold change, inactive:
SNRNP40 (UniProt Q96DI7) -0.025
TBC1D9B (UniProt Q66K14) 0.138
STARD9 (UniProt Q9P2P6) -0.059
TCOF1 isoform 3 (UniProt Q13428) 0.399
STK4 (UniProt Q13043) -0.024
SNRK (UniProt Q9NRH2) -0.27
SLC35B1 isoform 2 (UniProt P78383) -0.154
SMPD4 isoform 4 (UniProt Q9NXE4) 0.143
TAMM41 isoform 3 (UniProt Q96BW9) -0.039
SNX15 (UniProt Q9NRS6) 0.124
SPAG9 (UniProt O60271) 0.024
SMIM20 isoform 2 (UniProt Q8N5G0) 0.008
SUCLG1 (UniProt P53597) -0.041
SRPRA (UniProt P08240) -0.052
SLC35F6 (UniProt Q8N357) -0.011
SLC35B4 (UniProt Q969S0) 0.033
STX17 (UniProt P56962) -0.071
TCERG1 (UniProt O14776) -0.043
STK26 (UniProt Q9P289) -0.022
SYF2 (UniProt O95926) 0.143
TARS2 (UniProt Q9BW92) -0.072
SNRNP27 (UniProt Q8WVK2) 0.025
TIMM13 (UniProt Q9Y5L4) -0.086
TBRG4 (UniProt Q969Z0) -0.027
TBC1D24 (UniProt Q9ULP9) 0.004
SLC30A7 (UniProt Q8NEW0) -0.201
TGFBI (UniProt Q15582) 0.063
STK39 (UniProt Q9UEW8) -0.007
SLC25A39 (UniProt Q9BZJ4) -0.045
STX7 (UniProt O15400) 0.02
SP1 (UniProt P08047) 0.068
TERF2IP (UniProt Q9NYB0) -0.026
TGFBR1 isoform 2 (UniProt P36897) -0.018
STXBP5 (UniProt Q5T5C0) 0.01
STOM (UniProt P27105) 0.048
